Reference: the supplement of paper PMC6555819

How the values were obtained:
Assay in all cases: PBM binding z-score (relative to random genomic background probes); higher = stronger binding; sequences stand for … in GC…GCGATTGACAGCGTAGAATGAAGG
[1] = tested on: FXR:RXRa (NR concentration 270 nM, RXRa partner concentration 90 nM)
Method in brief: (§1)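 Antibodies against each partner of ligand-free nuclear receptor dimers (one per run) detected binding on custom Agilent 4×180K protein-binding microarrays after 1 h incubation. The double-stranded probes had 34-nt variable regions carrying direct-repeat seeds, single-nucleotide variants, half-site ablations and random human genomic background sequences. Binding z-scores, from regression-normalized fluorescence, use the random background probes as reference.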

[2] = tested on: LXRa:RXRa (NR concentration 270 nM, RXRa partner concentration 90 nM)
Method in brief: as §1

[3] = tested on: LXRa homodimer (NR concentration 270 nM)
Method in brief: as §1

[4] = tested on: LXRb:RXRa (NR concentration 270 nM, RXRa partner concentration 90 nM)
Method in brief: as §1

[5] = tested on: LXRb homodimer (NR concentration 270 nM)
Method in brief: as §1

[6] = tested on: PPARa:RXRa (NR concentration 270 nM, RXRa partner concentration 90 nM)
Method in brief: as §1

[7] = tested on: PPARg:RXRa (NR concentration 180 nM, RXRa partner concentration 90 nM)
Method in brief: as §1

[8] = tested on: PPARg:RXRa 270nM:90nM, anti-RXR (NR concentration 270 nM, RXRa partner concentration 90 nM)
Method in brief: as §1

[9] = tested on: PPARg:RXRa 30nM:10nM, anti-RXR (NR concentration 30 nM, RXRa partner concentration 10 nM)
Method in brief: as §1

[10] = tested on: PPARg:RXRa 90nM:30nM, anti-RXR (NR concentration 90 nM, RXRa partner concentration 30 nM)
Method in brief: as §1

[11] = tested on: PPARg:RXRa DBDmut IVT, anti-RXR (DBD mutation: RXRa K156A/R161A, NR concentration 270 nM, RXRa partner concentration 90 nM)
Method in brief: as §1

[12] = tested on: PPARg:RXRa IVT, anti-PPARg (NR concentration 270 nM, RXRa partner concentration 90 nM)
Method in brief: as §1

[13] = tested on: PPARg DBDmut:RXRa IVT, anti-PPARg (DBD mutation: PPARg1 K132A/R137A, NR concentration 270 nM, RXRa partner concentration 90 nM)
Method in brief: as §1

[14] = tested on: PPARg DBDmut IVT, anti-PPARg (DBD mutation: PPARg1 K132A/R137A, NR concentration 270 nM)
Method in brief: as §1

[15] = tested on: PPARg homodimer (NR concentration 180 nM)
Method in brief: as §1

[16] = tested on: PXR:RXRa (NR concentration 270 nM, RXRa partner concentration 90 nM)
Method in brief: as §1

[17] = tested on: PXR homodimer (NR concentration 270 nM)
Method in brief: as §1

[18] = tested on: RARa:RXR (NR concentration 270 nM, RXRa partner concentration 90 nM)
Method in brief: as §1

[19] = tested on: RARa homodimer (NR concentration 270 nM)
Method in brief: as §1

[20] = tested on: RARb:RXRa (NR concentration 270 nM, RXRa partner concentration 90 nM)
Method in brief: as §1

| Sequence | PBM binding z-score [1] | PBM binding z-score [2] | PBM binding z-score [3] | PBM binding z-score [4] | PBM binding z-score [5] | PBM binding z-score [6] | PBM binding z-score [7] | PBM binding z-score [8] | PBM binding z-score [9] | PBM binding z-score [10] | PBM binding z-score [11] | PBM binding z-score [12] | PBM binding z-score [13] | PBM binding z-score [14] | PBM binding z-score [15] | PBM binding z-score [16] | PBM binding z-score [17] | PBM binding z-score [18] | PBM binding z-score [19] | PBM binding z-score [20] |
| --- | --- | --- | --- | --- | --- | --- | --- | --- | --- | --- | --- | --- | --- | --- | --- | --- | --- | --- | --- | --- |
| CCTACTGGGCCATTCAGAGGTCATTGACCATATG | 3.07 | 4.59 | 6.66 | 3.95 | 0.537 | 3.86 | 2.55 | 3.37 | 1.07 | 2.25 | 4.24 | 4.24 | 0.0159 | 0.229 | 2.02 | 4.93 | 2.23 | 4.52 | 0.388 | 3.17 |
| TCTTGTAGATCTACAGGAGGTTAAGAAAGATCGA | -0.0507 | 1.18 | 0.0906 | 1.05 | -0.353 | 1.13 | 0.0555 | 1.06 | 2.09 | 1.48 | 0.98 | 0.28 | 0.42 | 1.12 | -0.349 | 0.739 | -0.569 | 0.866 | -0.41 | 0.172 |
| CCTACTGGGCCATCAGGTCATTGCTATCAACGTT | 1.55 | 1.63 | 1.36 | 1.64 | -0.479 | 2.83 | 2.62 | 3.75 | 1.26 | 2.92 | 4.86 | 4.95 | 0.318 | -0.34 | 1.02 | 1.75 | 0.209 | 2.17 | -0.0297 | 2.35 |
| TTACCAAGGCGAGCTGAGGTCGTTGATCCAACTC | 0.487 | 0.298 | -0.362 | 0.482 | -0.87 | 0.95 | -0.35 | 0.0213 | -0.31 | 0.219 | 0.105 | -0.00723 | -0.484 | -0.938 | -0.375 | 1.71 | 0.0318 | 1.57 | -0.628 | 0.286 |
| TGAATGAGGTTAAAAATCAGGGAACGTGGCGTCG | 1.83 | 1.78 | -0.491 | 1.1 | 0.545 | 2.87 | 1.72 | 2.33 | 1.16 | 1.77 | 1.43 | 1.8 | 0.361 | 0.195 | -0.0328 | 0.848 | -0.0817 | 1.45 | -0.472 | 1.32 |
| CCTACTGGGCCAAAAAGGTCATTGTTGCCGATAA | 3.25 | 4.03 | 2.95 | 4.03 | 0.141 | 4.47 | 2.62 | 4.03 | 1.19 | 2.96 | 3.95 | 3.99 | -0.0573 | -1.07 | 2.39 | 4.29 | 1.92 | 4.33 | 0.787 | 3.56 |
| TCTTGAAGATCAATAGAGGTTAAGAAAGTGCGCT | 1.21 | 3.88 | 0.18 | 1.99 | -0.548 | 1.79 | -0.0471 | 1.56 | 2.76 | 2.46 | 1.44 | 0.203 | 0.527 | 0.485 | -0.0803 | 3.15 | 0.215 | 1.81 | -0.211 | 0.913 |
| CCTGCAAGGTCAATGGTCAGCTAAAGCAGCTCGC | 6.55 | 4.95 | 0.264 | 3.63 | 0.38 | 5.21 | 4.22 | 4.88 | 1.21 | 3.68 | 2.93 | 2.76 | -0.252 | -1.15 | 2.72 | 3.78 | 0.469 | 4.56 | 0.759 | 5.01 |
| CCAGCCAGGTGAAAGGTAACTCAGTCTGGTACGC | 0.269 | 0.156 | -0.445 | 0.354 | -1.15 | 3.65 | 6.97 | 6.34 | 5.76 | 7.61 | 2.75 | 3.85 | -0.331 | -0.965 | 1.03 | 0.479 | -0.522 | 1.32 | -0.603 | 0.935 |
| AGAACGAGGGCAAGCTGAGTTGATAGCAGAGTAG | 0.521 | 0.295 | -0.476 | 0.14 | -0.878 | 1.4 | 1.32 | 1.19 | 0.0687 | 0.484 | 3.94 | 2.42 | 0.0132 | -0.565 | 0.238 | 1.13 | 0.458 | 0.426 | -0.421 | 2.46 |
| GCTAGTTGGTCAGTAAAAAGTCACACACCGGTCG | 0.351 | 0.195 | 0.138 | -0.0134 | -0.0534 | 0.217 | 0.434 | 0.856 | 0.159 | 0.726 | 0.793 | 0.0874 | 0.0294 | 0.69 | 0.862 | 0.0868 | -0.328 | 0.255 | 0.758 | 0.863 |
| CCGAGTGGGGCAGAAAGGTTACCATACCATCCGG | 0.579 | 0.723 | 0.104 | 0.959 | -0.975 | 2.23 | 1.76 | 2.79 | 0.657 | 2.3 | 1.16 | 1.76 | -1.17 | -1.29 | 0.799 | 1.05 | 0.126 | 1.5 | -0.131 | 1.63 |
| TCGAGTAGCTTACCAATGGGGCATTCAGCTTTCT | -0.38 | -0.514 | -0.884 | 0.00146 | -1.08 | -0.152 | -0.423 | -0.0428 | 0.616 | 0.411 | 1.07 | -0.175 | -1.01 | -0.741 | -0.629 | -0.456 | -1.19 | -0.333 | -1.4 | -0.426 |
